# Several values for one entry are separate records, joined by “and”; a condition that tells them apart may be missing. Equal values may be shown once. Records with an inconclusive call do not appear. Where a call stands in place of a potency, no number is given. Some compounds were tested as several samples or in several runs, with calls that do not always agree. Activity calls are given as the source filed them. Unless noted, calls come from the whole dose curve; as a rule, active = well fitted curve in the direction sought with a large enough effect in the repeat runs; inconclusive = weak or mixed curves; inactive = no such curve, though single readings can be large; an effect the other way counts as inactive or inconclusive.
# What was measured:
# [1] = qHTS assay to identify aromatase inhibitors - cell viability counter screen (AID 743084); details: MCF-7 aro ERE viability, CellTiter-Fluor, 24 h; series mostly up to 70.3 µM;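 note: cells stimulated with testosterone during compound exposure; nearly all actives have a fitted effect of over 55% in size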; note: potency is the fitted concentration of half-maximal effect
# [2] = qHTS assay to identify small molecule that activate the aryl hydrocarbon receptor (AhR) signaling pathway - cell viability counter screen (AID 743086); details: HepG2-AhR-luc viability, CellTiter-Fluor, 24 h; series mostly up to 70.3 µM; note: nearly all actives have a fitted effect of over 45% in size; note: potency is the fitted concentration of half-maximal effect
# Procedure, shortened: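 HepG2-AhR-luc (HG2L7.5c1) cells, 4000/well, were preincubated 5 h at 37C, exposed to compound in qHTS format for 24 hr at 37C, then given CellTiter-Fluor for 30 min; viability was read as fluorescence in the reporter wells.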
# [3] = target: Peroxisome proliferator-activated receptor gamma (Homo sapiens) (UniProt P37231); test: qHTS assay to identify small molecule agonists of the peroxisome proliferator-activated receptor gamma (PPARg) signaling pathway (AID 743094; active = well fitted activation curve with a large enough effect in the signal ratio in the repeat runs, not every such curve was filed as active; the % refers to the signal ratio); details: HEK293H PPARg-UAS-bla, beta-lactamase FRET ratio, 17 h; series mostly up to 57 µM
# Procedure, shortened: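 Quantitative HTS agonist mode: stable HEK293H line with UAS-beta-lactamase reporter under PPARg control, 17 h compound exposure at 37C, fluorescence after 1 h FRET substrate loading at room temperature.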
# [4] = target: Peroxisome proliferator-activated receptor gamma (Homo sapiens) (UniProt P37231); test: qHTS assay to identify small molecule antagonists of the peroxisome proliferator-activated receptor gamma (PPARg) signaling pathway (AID 743191; calls by dose curve; note: nearly all actives have a fitted effect of over 30% in size); details: HEK293H PPARg-UAS-bla, beta-lactamase ratio, antagonist, 17 h; series mostly up to 62.6 µM
# Procedure, shortened: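 GeneBLAzer PPARg UAS-bla HEK293H cells carrying a UAS-driven beta-lactamase reporter were plated at 3000 cells/well, preincubated 5 h at 37C, then given compound for 17 h at 37C; LiveBLAzer B/G FRET substrate was read after 1 h at room temperature.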
# [5] = qHTS assay for small molecule agonists of the antioxidant response element (ARE) signaling pathway - cell viability counter screen (AID 743203; calls by dose curve; note: nearly all actives have a fitted effect of over 55% in size; note: potency is the fitted concentration of half-maximal effect); details: ARE-bla HepG2 viability, CellTiter-Glo luminescence, 16 h; series mostly up to 73.3 µM
# Procedure, shortened: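 Seeded at 2,000 cells/well, ARE-bla HepG2 cells were incubated 5 hrs before compound addition. After 16 hrs of treatment at 37C with 5% CO2, CellTiter-Glo reagent was added and luminescence read 30 min later.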
# [6] = qHTS assay for small molecule activators of the heat shock response signaling pathway - cell viability counter screen (AID 743209); details: HSE-bla HeLa viability, CellTiter-Glo luminescence, 5 h; series mostly up to 62.6 µM; note: nearly all actives have a fitted effect of over 50% in size
# Procedure, shortened: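 First, HSE-bla HeLa cells were seeded at 1500 cells/well and kept overnight at 37 C. Next, compounds were pinned in and incubated 5 h. After the FRET substrate step, CellTiter-Glo was added and luminescence read 30 min later.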
# [7] = qHTS assay for small molecule activators of the heat shock response signaling pathway (AID 743210; active = well fitted activation curve with a large enough effect in the signal ratio in the repeat runs, with a control signal flat, not every such curve was filed as active; the % refers to the signal ratio;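 note: HeLa cells with beta-lactamase reporter driven by heat shock elements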); details: HeLa HSE-bla reporter, beta-lactamase ratio, 5 h; series mostly up to 62.6 µM
# Procedure, shortened: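 Reporter gene assay: HeLa cells stably bearing an HSE-bla construct, compound treatment 5 h at 37 C, LiveBLAzer substrate 2.5 h at RT, fluorescence intensity.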
# [8] = qHTS assay to identify small molecule agonists of the peroxisome proliferator-activated receptor delta (PPARd) signaling pathway - cell viability counter screen (AID 743211); details: PPARd-bla HEK293H viability, CellTiter-Glo luminescence, 17 h; series mostly up to 62.6 µM; note: nearly all actives have a fitted effect of over 55% in size; note: potency is the fitted concentration of half-maximal effect
# Procedure, shortened: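 HEK293H PPARd-bla, 3000 cells/well; 5 h preincubation 37C/5% CO2; cpd in DMSO, 17 h 37C; B/G FRET substrate 2 h RT; CellTiter-Glo 30 min RT, luminescence.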
# [9] = target: Peroxisome proliferator-activated receptor delta (Homo sapiens) (UniProt Q03181); test: qHTS assay to identify small molecule agonists of the peroxisome proliferator-activated receptor delta (PPARd) signaling pathway (AID 743212; calls by dose curve); details: HEK293H PPARd-UAS-bla, beta-lactamase FRET ratio, 17 h; series mostly up to 62.6 µM
# Procedure, shortened: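 A PPARd-bla HEK293H line with beta-lactamase under an Upstream Activator Sequence is treated with compounds at 37 C. Substrate loading for 2 h at room temperature precedes the fluorescence measurement.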
# [10] = qHTS assay to identify small molecule agonists of the farnesoid-X-receptor (FXR) signaling pathway - cell viability counter screen (AID 743218); details: FXR-bla HEK293T viability, CellTiter-Glo luminescence, 16 h; series mostly up to 62.6 µM; note: nearly all actives have a fitted effect of over 45% in size; note: potency is the fitted concentration of half-maximal effect
# Procedure, shortened: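 Cytotoxicity counter-screen run in parallel, same wells: FXR-UAS-bla HEK 293T cells dosed 16 h at 37 C, viability read by CellTiter-Glo luminescence after 30 min at room temperature.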
# [11] = qHTS assay to identify small molecule antagonists of the farnesoid-X-receptor (FXR) signaling pathway - cell viability counter screen (AID 743221; active = well fitted cell-killing curve with a large enough effect in the repeat runs, not every such curve was filed as active; note: nearly all actives have a fitted effect of over 50% in size); details: FXR-bla HEK293T viability, CellTiter-Glo luminescence, 16 h; series mostly up to 62.6 µM
# Procedure, shortened: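 Luminescence from CellTiter-Glo measures cytotoxicity in GeneBLAzer FXR-UAS-bla HEK 293T cells. Cells were exposed to compounds with 50 uM chenodeoxycholic acid (final) for 16 h at 37 C, in wells also used for the reporter readout.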
# [12] = target: Vitamin D3 receptor (Homo sapiens) (UniProt P11473); test: qHTS assay to identify small molecule agonists of the vitamin D receptor (VDR) signaling pathway (AID 743222; calls by dose curve); details: HEK293T VDR-UAS-bla, beta-lactamase FRET ratio, 16 h; series mostly up to 63.5 µM
# Procedure, shortened: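 Quantitative HTS agonist-mode screen: compounds in DMSO were pin-transferred onto VDR-bla cells and incubated 16 h at 37C, 5% CO2. Reporter activity was detected with LiveBLAzer B/G FRET substrate after 2 h at room temperature.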
# [13] = qHTS assay to identify small molecule antagonists of the peroxisome proliferator-activated receptor gamma (PPARg) signaling pathway - cell viability counter screen (AID 743194); details: PPARg-bla HEK293H viability, CellTiter-Glo luminescence, 17 h; Potency: co-treated with 50 nM rosiglitazone; series mostly up to 62.6 µM; note: nearly all actives have a fitted effect of over 55% in size; note: potency is the fitted concentration of half-maximal effect
# Procedure, shortened: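 PPARg-UAS-bla HEK293H cells were plated, rested 5 h at 37 C, then treated with compounds plus rosiglitazone (50 nM final) for 17 h at 37 C; viability was then read by CellTiter-Glo luminescence after 30 min at room temperature.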
# [14] = qHTS assay for small molecule agonists of the antioxidant response element (ARE) signaling pathway (AID 743202; active = well fitted activation curve with a large enough effect in the signal ratio in the repeat runs, not every such curve was filed as active; the % refers to the signal ratio; note: potency is the fitted concentration of half-maximal effect); details: HepG2 ARE-bla reporter, beta-lactamase FRET, 16 h; series mostly up to 73.3 µM
# Procedure, shortened: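 Compounds delivered in DMSO to ARE-bla HepG2 cells (2,000 cells/well, pre-incubated 5 h) and left 16 h at 37 C. LiveBLAzer B/G FRET substrate then added for 2 h at RT before fluorescence reading.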
# [15] = qHTS assay to identify small molecule antagonists of the peroxisome proliferator-activated receptor delta (PPARd) signaling pathway - cell viability counter screen (AID 743213); details: PPARd-bla HEK293H viability, CellTiter-Glo luminescence, 17 h; series mostly up to 62 µM; note: nearly all actives have a fitted effect of over 50% in size; note: potency is the fitted concentration of half-maximal effect
# Procedure, shortened: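 In this counter screen, HEK293H cells carrying a UAS-beta-lactamase reporter are co-treated with test compounds and 300 nM L165041 (final) for 17 h at 37 C; cell viability is quantified by CellTiter-Glo luminescence.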
# [16] = target: Peroxisome proliferator-activated receptor delta (Homo sapiens) (UniProt Q03181); test: qHTS assay to identify small molecule antagonists of the peroxisome proliferator-activated receptor delta (PPARd) signaling pathway (AID 743215; active = well fitted inhibition curve with a large enough effect in the signal ratio in the repeat runs, not every such curve was filed as active; the % refers to the signal ratio;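 note: cells stimulated with agonist L165041 at 300 nM final during compound exposure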); details: HEK293H PPARd-UAS-bla, beta-lactamase FRET ratio, antagonist, 17 h; series mostly up to 62 µM
# Procedure, shortened: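 Inhibition of L165041-driven (300 nM final) PPARd signaling is scored in HEK293H UAS-bla cells. Exposure lasts 17 h at 37 C; beta-lactamase activity is then read by FRET substrate fluorescence after 2 h at room temperature.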
# [17] = target: Bile acid receptor (Homo sapiens) (UniProt Q96RI1); test: qHTS assay to identify small molecule agonists of the farnesoid-X-receptor (FXR) signaling pathway (AID 743220; active = well fitted activation curve with a large enough effect in the signal ratio in the repeat runs, not every such curve was filed as active; the % refers to the signal ratio); details: HEK293T FXR-UAS-bla, beta-lactamase FRET ratio, 16 h; series mostly up to 62.6 µM
# Procedure, shortened: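 Beta-lactamase reporter under UAS control in GeneBLAzer FXR HEK 293T cells (5000/well) measured with LiveBLAzer FRET substrate after 2 h at room temperature. Compound exposure lasted 16 h at 37C.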
# [18] = target: Vitamin D3 receptor (Homo sapiens) (UniProt P11473); test: qHTS assay to identify small molecule antagonists of the vitamin D receptor (VDR) signaling pathway (AID 743223; active = well fitted inhibition curve with a large enough effect in the signal ratio in the repeat runs, not every such curve was filed as active; the % refers to the signal ratio); details: VDR-UAS-bla HEK293T, beta-lactamase FRET ratio, 16 h; series mostly up to 61 µM
# Procedure, shortened: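 Antagonist mode uses 1alpha,25-dihydroxyvitamin D3 at 3 nM final as stimulus. VDR-bla cells receive compounds in DMSO, incubate 16 h at 37C, then a beta-lactamase FRET substrate for 2 h at room temperature before fluorescence measurement.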
# [19] = target: Bile acid receptor (Homo sapiens) (UniProt Q96RI1); test: qHTS assay to identify small molecule antagonists of the farnesoid-X-receptor (FXR) signaling pathway (AID 743217; active = well fitted inhibition curve with a large enough effect in the signal ratio in the repeat runs, not every such curve was filed as active; the % refers to the signal ratio); details: HEK293T FXR-UAS-bla, beta-lactamase ratio, CDCA-stimulated, 16 h; series mostly up to 62.6 µM
# Procedure, shortened: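 Antagonist mode against 50 uM (final) chenodeoxycholic acid stimulation in FXR-bla HEK 293T cells, 16 h at 37 °C. Inhibition detected as reduced beta-lactamase activity via LiveBLAzer B/G FRET fluorescence after 2 h at room temperature.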
# [20] = target: Aryl hydrocarbon receptor (Homo sapiens) (UniProt P35869); test: qHTS assay to identify small molecule that activate the aryl hydrocarbon receptor (AhR) signaling pathway (AID 743085); details: HepG2 AhR-luc (HG2L7.5c1), luciferase, 24 h; series mostly up to 70.3 µM;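 note: HG2L7.5c1 human HepG2 liver cells with stably integrated DRE-driven firefly reporter; nearly all actives have a fitted effect of over 15% in size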
# Procedure, shortened: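 Cell line HG2L7.5c1 (human hepatoma, 20× DRE-luc). Plated, 5 h 37C, compound/DMSO added, 24 h 37C. CellTiter-Fluor 30 min 37C → fluorescence; then ONE-Glo 30 min RT → luminescence.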
# Sequence of Peroxisome proliferator-activated receptor gamma (Homo sapiens) (P37231 whole entry, looked up): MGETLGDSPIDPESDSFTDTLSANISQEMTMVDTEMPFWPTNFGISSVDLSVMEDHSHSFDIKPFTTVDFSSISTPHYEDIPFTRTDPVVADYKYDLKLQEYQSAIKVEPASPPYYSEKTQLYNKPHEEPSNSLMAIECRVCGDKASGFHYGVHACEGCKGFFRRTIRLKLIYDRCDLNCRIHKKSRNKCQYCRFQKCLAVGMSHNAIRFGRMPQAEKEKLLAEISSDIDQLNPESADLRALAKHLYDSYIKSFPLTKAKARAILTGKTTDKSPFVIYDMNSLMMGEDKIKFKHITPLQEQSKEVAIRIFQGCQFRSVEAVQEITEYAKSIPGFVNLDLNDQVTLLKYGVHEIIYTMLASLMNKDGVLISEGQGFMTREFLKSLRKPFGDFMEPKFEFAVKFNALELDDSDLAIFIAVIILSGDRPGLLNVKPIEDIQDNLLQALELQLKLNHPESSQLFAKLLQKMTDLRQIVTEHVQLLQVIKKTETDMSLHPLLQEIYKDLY
# Sequence of Vitamin D3 receptor (Homo sapiens) (P11473 whole entry, looked up): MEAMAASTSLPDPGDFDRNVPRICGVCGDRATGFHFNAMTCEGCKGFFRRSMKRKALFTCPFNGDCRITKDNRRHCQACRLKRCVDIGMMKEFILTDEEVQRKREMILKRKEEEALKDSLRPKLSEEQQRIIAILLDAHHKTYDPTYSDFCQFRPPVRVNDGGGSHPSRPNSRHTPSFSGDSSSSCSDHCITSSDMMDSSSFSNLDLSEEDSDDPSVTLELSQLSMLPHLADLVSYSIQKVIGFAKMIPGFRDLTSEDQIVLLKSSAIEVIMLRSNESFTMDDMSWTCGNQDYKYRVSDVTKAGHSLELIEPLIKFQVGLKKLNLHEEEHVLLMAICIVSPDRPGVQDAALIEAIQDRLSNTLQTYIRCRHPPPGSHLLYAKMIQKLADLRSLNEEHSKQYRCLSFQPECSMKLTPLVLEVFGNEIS
# Sequence of Peroxisome proliferator-activated receptor delta (Homo sapiens) (Q03181 whole entry, looked up): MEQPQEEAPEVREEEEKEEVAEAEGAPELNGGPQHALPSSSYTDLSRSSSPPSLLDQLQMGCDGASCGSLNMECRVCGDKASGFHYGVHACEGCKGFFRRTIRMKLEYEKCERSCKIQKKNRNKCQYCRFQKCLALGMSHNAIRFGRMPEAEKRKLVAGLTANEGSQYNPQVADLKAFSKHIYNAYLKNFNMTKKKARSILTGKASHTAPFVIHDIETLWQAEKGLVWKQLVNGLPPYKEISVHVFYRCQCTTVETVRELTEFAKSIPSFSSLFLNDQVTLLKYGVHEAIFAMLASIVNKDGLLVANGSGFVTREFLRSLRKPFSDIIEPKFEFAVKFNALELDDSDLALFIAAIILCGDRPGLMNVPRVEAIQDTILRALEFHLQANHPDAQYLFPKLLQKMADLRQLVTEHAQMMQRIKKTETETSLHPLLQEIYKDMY
# Sequence of Bile acid receptor (Homo sapiens) (Q96RI1 whole entry, looked up): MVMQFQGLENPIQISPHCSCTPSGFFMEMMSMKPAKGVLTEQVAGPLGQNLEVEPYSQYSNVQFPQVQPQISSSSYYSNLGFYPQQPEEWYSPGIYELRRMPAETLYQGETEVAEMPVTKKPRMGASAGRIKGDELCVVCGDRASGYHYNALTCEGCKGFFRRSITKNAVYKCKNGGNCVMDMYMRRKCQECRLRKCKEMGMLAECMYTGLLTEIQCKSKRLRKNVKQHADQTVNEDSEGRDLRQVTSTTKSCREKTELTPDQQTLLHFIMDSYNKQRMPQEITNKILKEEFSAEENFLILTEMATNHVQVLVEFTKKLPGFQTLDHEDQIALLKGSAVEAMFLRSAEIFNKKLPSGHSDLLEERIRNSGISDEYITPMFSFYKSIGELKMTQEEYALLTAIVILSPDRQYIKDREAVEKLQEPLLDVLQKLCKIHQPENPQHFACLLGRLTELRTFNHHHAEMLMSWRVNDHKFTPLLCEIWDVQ
# Sequence of Aryl hydrocarbon receptor (Homo sapiens) (P35869 whole entry, looked up): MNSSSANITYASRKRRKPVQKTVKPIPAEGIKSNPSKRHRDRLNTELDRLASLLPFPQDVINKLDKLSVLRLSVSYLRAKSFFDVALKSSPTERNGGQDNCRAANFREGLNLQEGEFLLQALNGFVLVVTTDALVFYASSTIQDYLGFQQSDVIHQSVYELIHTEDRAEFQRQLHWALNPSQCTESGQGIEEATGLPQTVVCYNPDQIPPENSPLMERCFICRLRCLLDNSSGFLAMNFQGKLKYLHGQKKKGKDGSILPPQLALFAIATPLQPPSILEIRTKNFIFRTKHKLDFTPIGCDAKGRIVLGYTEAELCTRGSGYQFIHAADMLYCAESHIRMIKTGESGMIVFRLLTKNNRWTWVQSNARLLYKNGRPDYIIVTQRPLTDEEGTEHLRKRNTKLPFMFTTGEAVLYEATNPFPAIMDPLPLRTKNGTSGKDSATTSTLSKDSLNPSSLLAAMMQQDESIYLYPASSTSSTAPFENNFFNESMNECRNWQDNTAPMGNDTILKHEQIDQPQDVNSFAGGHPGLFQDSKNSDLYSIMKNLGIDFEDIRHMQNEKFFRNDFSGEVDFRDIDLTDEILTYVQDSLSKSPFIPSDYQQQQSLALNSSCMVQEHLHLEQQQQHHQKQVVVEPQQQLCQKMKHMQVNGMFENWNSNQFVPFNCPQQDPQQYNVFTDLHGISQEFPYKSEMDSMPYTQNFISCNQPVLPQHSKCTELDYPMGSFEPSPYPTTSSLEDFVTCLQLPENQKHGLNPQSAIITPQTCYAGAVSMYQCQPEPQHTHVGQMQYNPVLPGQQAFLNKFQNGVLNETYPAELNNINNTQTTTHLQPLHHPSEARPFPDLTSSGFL
SMILES,Potency [1],Potency [2],outcome [3],Potency [4],Potency [5],Potency [6],Potency [7],Potency [8],outcome [9],Potency [10],Potency [11],outcome [12],Potency [13],Potency [14],Potency [15],Potency [16],outcome [17],outcome [18],outcome [19],Potency [20]
Clc1nc(Cl)nc(Nc2ccccc2Cl)n1,inactive,inactive,inactive,inactive,inactive,inactive,inactive,inactive,inactive,inactive,inactive,inactive,,,,,,,,
CCC1(CC)C(=O)C=CNC1=O,inactive,inactive,inactive,,inactive,inactive,inactive,inactive,inactive,inactive,,,inactive,inactive,inactive,inactive,,,,
O=C(Cl)c1ccccc1,inactive,inactive,inactive,inactive,inactive,inactive,,inactive,inactive,,inactive,inactive,,,inactive,inactive,inactive,inactive,,
CCOP(=S)(OCC)Oc1ccc(Cl)cc1Cl,inactive,inactive,inactive,inactive,inactive,inactive,inactive,inactive,inactive,inactive,inactive,inactive,,,inactive,inactive,,inactive,,
O=C1C2CC=CCC2C(=O)N1SC(Cl)(Cl)Cl (stereo not drawn),inactive and 21.3 µM (active),inactive and 42.6 µM (active),inactive,,inactive and 23.9 µM (active),inactive,,inactive and 10.8 µM (active),inactive,inactive and 21.5 µM (active),,inactive,3.83 µM (active),,inactive and 12.1 µM (active),,,inactive,,
Cc1cccc2sc3nncn3c12,inactive,inactive,inactive,,inactive,inactive,,inactive,inactive,inactive,inactive,,inactive,1.37 µM (active),inactive,inactive,inactive,,inactive,
NNCc1ccccc1,inactive,inactive,inactive,,inactive,inactive,inactive,inactive,inactive,inactive,,,inactive,5.55 µM (active),inactive,inactive,inactive,,,
Cc1ccc(S(=O)(=O)N[C@@H](CCCCN)C(=O)CCl)cc1,,,,inactive,inactive,inactive,,inactive,,inactive,inactive,,inactive,inactive,inactive,,,,,inactive
COc1cccc([C@@]2(O)CCCC[C@@H]2CN(C)C)c1,,inactive,inactive,inactive,,inactive,inactive,inactive,inactive,inactive,inactive,,inactive,,,,,,,inactive
N#CN=C1SCCN1Cc1ccc(Cl)nc1,inactive,,inactive,,inactive,inactive,inactive,inactive,inactive,inactive,,,,,,inactive,,,,
CCN(CC)C1CCCCC1,inactive,inactive,,,,inactive,inactive,inactive,inactive,inactive,inactive,inactive,inactive,inactive,,inactive,,inactive,inactive,
CCCOC(=O)c1cncn1C(C)c1ccccc1 (stereo not drawn),,,,inactive,inactive,inactive,inactive,inactive,inactive,inactive,inactive,,inactive,inactive,inactive,inactive,,,,
CC(C)(N)Cc1ccccc1Cl,,,,inactive,,inactive,inactive,inactive,inactive,inactive,,,inactive,,,inactive,inactive,inactive,inactive,
O=[N+]([O-])c1cccc(CCl)c1,,inactive,,,,inactive,inactive,inactive,,inactive,inactive,inactive,inactive,31.3 µM (active),inactive,,,inactive,,

# Reference: PubChem BioAssay (Tox21)
